The structures appear in SMILES notation. A structure can be active in one record and inactive in another. The source made the active and inactive calls. Rule for the calls: active = hit-call score of the fitted dose curve at least 0.9, where 1 is the maximum; inactive = score below 0.9.

The experiment in a line: ATG_M_19_CIS: Attagene CIS-FACTORIAL HepG2 Assay for M19 Transcription Factor (Internal Marker) (AID 2282939). The conditions noted are these: HepG2 Attagene CIS-FACTORIAL M19 internal marker reporter; actives raise or lower the signal. Here is the method: ATG_CIS is a cell-based, multiplexed-readout assay that uses HepG2, a human liver cell line, with measurements taken at 24 hours after chemical dosing in a 24-well plate.ATG_M_19_CIS is one of 52 assay component(s) measured or calculated from the ATG_CIS assay. It is designed to make measurements of mRNA induction, a form of inducible reporter, as detected with fluorescence intensity signals by Reverse transcription polymerase chain reaction (RT-PCR) and Capillary electrophoresis technology.Data from the assay component ATG_M_19_CIS was analyzed into 1 assay endpoint. This assay endpoint, ATG_M_19_CIS, was analyzed with bidirectional fitting relative to DMSO as the negative control and baseline of activity. Using a type of inducible reporter, measures of mRNA for gain or loss-of-signal activity can be used to understand the background control at the transcription factor-level as they relate to the gene . Furthermore, this assay endpoint can be referred to as a secondary readout, because this assay has produced multiple assay endpoints where this one serves a background control function. To generalize the intended target to other relatable targets, this assay endpoint is annotated to the background measurement intended target family, where the subfamily is internal marker.
Human liver HepG2 cells are transiently transfected with multiple reporter transcription units (MRTUs) in 6-well plates using FuGene 6 reagent (Roche; 3 ml FuGene/1 mg DNA). The MRTU constructs are regulated by a cis-regulating element (promoter). […] A major difference between the CIS and TRANS system is that in CIS activities of endogenous TFs are measured, whereas the TRANS assay evaluates changes in activities of exogenous, chimeric NR-Gal4 proteins. […] At the end of 24 hour incubation, total RNA was isolated using TriZol reagent (Invitrogen). The isolated RNA is then reverse-transcribed using oligo(dT) primer and Mo-MLV reverse transcriptase (Invitrogen) with DNAse I (Ambion) treatment for 30 min. The one-tenth of the produced cDNA was amplified by PCR using Taq DNA polymerase (Invitrogen) and two reporter sequence-specific primers. The PCR products were fluorescently labeled by primer extension with 6-arboxyfluorescein (6-FAM) 5'-labeled reporter sequence-specific primer (2 min at 95 C, 20 s at 68 C and 10 min at 72 C) and these products were digested with 5U of HpaI (New England Biolabs) for 2h at 37 C. The fragments were purified using Qiaquick PCR columns (Qiagen), analyzed on an ABI 3130xL genetic analyzer (Applied Biosystems) with peak positions identified by using a set of X-rhodamine (ROX)-labeled MapMarker1000 molecular weight standards (BioVentures). The raw capillary electrophoresis data was processed using Attagraph software (Attagene).
With `C=C(C)C(=O)OCCC(F)(F)C(F)(F)C(F)(F)C(F)(F)C(F)(F)C(F)(F)F`, the result was inactive.

Regarding `O=C(/C=C/c1ccc(O)cc1)CC(=O)/C=C/c1ccc(O)cc1`, the outcome was inactive.

For the compound `CC[C@H](c1ccc(O)cc1)[C@@H](CC)c1ccc(O)cc1`, the call was inactive.

For the compound `O=C(OCCOCCOC(=O)c1ccccc1)c1ccccc1`, the compound was classed as inactive.

In the case of `CCCCCCCCOC(=O)CCCCCCCCC(=O)OCCCCCCCC`, the compound was classed as inactive.

Regarding `Oc1cccc(O)c1`, the outcome was inactive.

`CC(O)CO` (stereo not given): the outcome was inactive.

For the compound `O=C(O)Cc1cc(I)c(Oc2cc(I)c(O)c(I)c2)c(I)c1`, the compound was called inactive.

Turning to `FC(F)(I)C(F)(F)C(F)(F)C(F)(F)C(F)(F)C(F)(F)I`, the compound was called inactive.

In the case of `COc1ccc([N+](=O)[O-])cc1N`, the outcome was inactive.

For the compound `Cc1oc(-c2ccccc2)nc1CCOc1ccc(C[C@H](Nc2ccccc2C(=O)c2ccccc2)C(=O)O)cc1`, the compound was classed as inactive.

Regarding `CCC(C)(C)C1CCC(O)CC1` (stereo not given), the compound was classed as inactive.

As to `CCCCCCCCCCCCN1CCCC1=O`, the outcome was inactive.

As to `CC(O)C(=O)O` (stereo not given), the result was inactive.

For `OC1CCC(C2CCCCC2)CC1` (stereo not given), the compound was classed as inactive.

As to `CC[C@H](C)[C@@H](C(=O)O)n1sc2ccccc2c1=O`, the compound was classed as inactive.

For the compound `CC(=O)CC(C)(C)O`, the compound was called inactive.

As to `O=C1OC2(c3ccccc31)c1cc(Br)c(O)c(Br)c1Oc1c2cc(Br)c(O)c1Br`, the outcome was inactive.

As to `CCc1nn(C2CCCCC2)c2cc(C3(C#N)CCC(C(=O)O)CC3)ccc12` (stereo not given), the result was inactive.

`CC(C)CCCCCCOC(=O)CCCCC(=O)OCCCCCCC(C)C`: the outcome was inactive.

For the compound `CCCCC[C@H](O)CC(=O)CCc1ccc(O)c(OC)c1`, the outcome was inactive.

Turning to `COCC(C)O` (stereo not given), the call was inactive.

For `N#C[C@@H]1CC(F)(F)CN1C(=O)CNC1CC2CCC(C1)N2c1ncccn1` (stereo not given in full), the call was inactive.

On to `CC#C[C@]1(O)CC[C@H]2[C@@H]3CCC4=CC(=O)CCC4=C3[C@@H](c3ccc(N(C)C)cc3)C[C@@]21C`, for which the call was inactive.

For the compound `CCCCCCCCCCCCCC[N+](C)(C)C`, the compound was classed as inactive.

With `c1ccc2cc3c(ccc4ccccc43)cc2c1`, the compound was classed as inactive.

With `ClC1=C(Cl)C(Cl)(Cl)C(Cl)=C1Cl`, the outcome was inactive.

For the compound `Cc1cc(C)c(O)c(C)c1`, the result was inactive.

For the compound `O=[N+]([O-])c1ccc(O)cc1`, the compound was classed as inactive.

Consider `CCC(=C(c1ccc(O)cc1)c1ccc(OCCN(C)C)cc1)c1ccccc1`, for which the compound was called inactive and the AC50 is 10.7 µM (active).

Take `CCc1ccc(CCOc2ccc(CC3SC(=O)NC3=O)cc2)nc1` (stereo not given): the result was inactive.

On to `CCOC(=O)CC(O)(CC(=O)OCC)C(=O)OCC`, for which the call was inactive.

Turning to `Cc1cc(CCN2CCN(c3nsc4ccccc34)CC2)cc2c1NC(=O)CC2(C)C`, the compound was called inactive.

Regarding `CCN(CC)CCNc1ccc(CNC=O)c2sc3ccc(OC)cc3c(=O)c12`, the result was inactive.

With `CC(=O)NC1(c2cccc(F)c2)CCN(CC[C@@]2(c3ccc(Cl)c(Cl)c3)CN(c3ccccc3)C(=O)CO2)CC1`, the result was inactive.

In the case of `CC(C)(C)c1cc(C(C)(C)C)c(O)c(C(C)(C)C)c1`, the outcome was inactive.

For `c1ccc2c(c1)ccc1ccccc12`, the compound was called inactive.

In the case of `O=c1c(-c2ccc(O)cc2)coc2cc(O)ccc12`, the compound was called inactive.

For the compound `c1ccc2c(c1)Cc1ccccc1-2`, the compound was called inactive.

The AC50 is the concentration at which the activity in the assay is half-maximal.
